Assay results: PubChem BioAssay (EPA / NIEHS)
Calls of active or inactive are those of the source. Rule for the calls: active = hit-call score of the fitted dose curve at least 0.9, where 1 is the maximum; inactive = score below 0.9.

Read-out: Peroxisomal acyl-coenzyme A oxidase 1 (ACOX1) gene, ACOX1 (gene 51)
Assay: LTEA_HepaRG_ACOX1: Life Technologies and Expression Analysis (LTEA) Assay for Peroxisomal acyl-coenzyme A oxidase 1 (ACOX1) gene using HepaRG (AID 2283467)
Conditions: mRNA level, 48 h; actives raise or lower the signal
Experimental: LTEA_HepaRG is a cell based, multiplexed-readout assay that uses HepaRG, a human liver cell line, with measurements taken at 48 hours after chemical dosing on a 96-well plate.LTEA_HepaRG_ACOX1 is one of 102 assay component(s) measured in the LTEA HepaRG cell culture assay. It is a marker of Steatosis.Data from the assay component LTEA_HepaRG_ACOX1 was analyzed into 1 endpoint. This assay endpoint, LTEA_HepaRG_ACOX1, was analyzed with bidirectional fitting relative to DMSO as the negative control and baseline of activity. Using a type of inducible reporter, measures of mRNA induction for gain or loss-of-signal activity can be used to understand regulation of transcription factor activity. To generalize the intended target to other relatable targets, this assay endpoint is annotated to the oxidase intended target family, where the subfamily is steatosis.
A total of 1060 chemcials from the ToxCast library were tested in eight-point concentration-response experiments. Cell culture and cytotoxicity assays were conducted at Thermo Fisher Scientific's Custom Services facility (Madison, WI). A single lot of human HepaRG cells (Thermo Fisher Scientific, Frederick, MD) was used for the cell culture experiments. 96-well format collagen type I coated plates of human HepaRG cells were prepared using established methods. Briefly, cryopreserved HepaRG cells were thawed, plated at a density of approximately 100,000 cells/well in HepaRG Thaw, Plate, and General Purpose media (HPRG770, Thermo Fisher Scientific), and incubated for 48 hours. 0.5% DMSO was selected as vehicle control to balance the requisite need of DMSO in HepaRG cultures to maintain differentiation (for example, baseline metabolism, proportions of hepatocytes vs. cholangiocytes), while enabling further hepatic receptor pathway activation (for example, PXR and CAR) in response to chemical exposure. 48 hours after plating, the culture medium was replaced with HepaRG Serum-Free Incudtion Media. Cells were exposed to each test chemical in duplicate and maintained in CO2 incubators for another 48 hours. Chemical plates were thawed to room temperature and 200x concentrations of treatment groups were prepared. 8-point conentration-reponse curves were made with the highest exposure at 100 uM, followed by half-log dilutions, all in 0.5% DMSO. Each test plate contained variouse controls, induction positive controls (1mM phenobarbital), cytotoxicity positive controls ([…] aflatoxin B1), vehicle controls (0.5% DMSO), and total lysis controls (0.5% DMSO). Cell morphology images were taken using an Essen IncuCyte FLR automated microscope, with six 96-well plates imaged in about 24 minutes. Images were captured and exported and JPEG files. Spent culture media was transfered to black-well plates for the LDH assay, and remaining media was sorted at -80 C for later use. Cells were treated with RLT buffer and frozen until shipped for gene expression analysis. Total RNA was isolated from the cell suspension in 75 uL of Buffer RLT (Qiagen, Germantown, MD 20874) by Quintiles/Expression Analysis (Durham, NC) using a custom isolation procedure. Total RNA from each plate well was transferred to a preamplification plate. Fluidigm's 96.96 Dynamic ArrayTM (Fluidigm, Amsterdam, the Netherlands) technology was used for gene expression analyses by quantitative reverse transcription polymerase chain reaction (qRT-PCR, performed by Quintiles/Expression Analysis, Durham, NC)89. Standard TaqManTM Assays (Applied Biosystems/ThermoFisher Scientific, Foster City, CA) were used to assess the expression of 93 genes selected based on their selectivity and sensitivity to important hepatic receptors known to be modulated by environmental chemicals; importance in human hepatocyte functionality; and hepatotoxicity. […]

SMILES	outcome	AC50
CCCOc1sc(C(=O)N2CCC(c3cc(CN)ccc3F)CC2)c(C)c1Br	inactive	
CC(=O)NC1(c2cccc(F)c2)CCN(CC[C@@]2(c3ccc(Cl)c(Cl)c3)CN(c3ccccc3)C(=O)CO2)CC1	inactive	
c1ccc2c(c1)Cc1ccccc1-2	inactive	
CC#C[C@]1(O)CC[C@H]2[C@@H]3CCC4=CC(=O)CCC4=C3[C@@H](c3ccc(N(C)C)cc3)C[C@@]21C	inactive	
C=C(C)C(=O)OCCC(F)(F)C(F)(F)C(F)(F)C(F)(F)C(F)(F)C(F)(F)F	inactive	
O=C(O)Cc1cc(I)c(Oc2cc(I)c(O)c(I)c2)c(I)c1		56.8 µM (active)
CCC(C)(C)C1CCC(O)CC1 (stereo not given)	inactive	
OC1CCCCC1	inactive	
CCCCCCC(=O)O	inactive	
CCCCC(CC)COC(=O)CCCCC(=O)OCC(CC)CCCC (stereo not given)	inactive	
CCCCCCCCCCCCN1CCCC1=O	inactive	
Oc1cc2ccccc2c2ccccc12	inactive	
CCc1ccc(CCOc2ccc(CC3SC(=O)NC3=O)cc2)nc1 (stereo not given)		0.718 µM (active)
CCN(CC)CCNc1ccc(CNC=O)c2sc3ccc(OC)cc3c(=O)c12		50 µM (active)
Cc1cc(CCN2CCN(c3nsc4ccccc34)CC2)cc2c1NC(=O)CC2(C)C		75.2 µM (active)
CC[C@H](c1ccc(O)cc1)[C@@H](CC)c1ccc(O)cc1		77.8 µM (active)
CC(C)CCCCCCOC(=O)CCCCC(=O)OCCCCCCC(C)C	inactive	
CCCCCCCC(=O)O		12.5 µM (active)
CCCOC(=O)c1ccc(O)cc1	inactive	
CCCCCCCCCCCCCCCS(=O)(=O)Oc1ccccc1	inactive	

SMILES	outcome	AC50
Oc1cccc(O)c1	inactive	
CCCCCCCCOC(=O)CCCCCCCCC(=O)OCCCCCCCC	inactive	
CCCCCCCCC(=O)O	inactive	
NC(=O)N(O)[C@@H]1C=C[C@H](Oc2cccc(Oc3ccc(F)cc3)c2)C1		65.1 µM (active)
C[C@@H]1C[C@H]2[C@@H]3CCC4=CC(=O)C=C[C@]4(C)[C@@]3(F)[C@@H](O)C[C@]2(C)[C@@]1(O)C(=O)COP(=O)(O)O	inactive	
OCCC(F)(F)C(F)(F)C(F)(F)C(F)(F)C(F)(F)C(F)(F)F	inactive	
CCc1nn(C2CCCCC2)c2cc(C3(C#N)CCC(C(=O)O)CC3)ccc12 (stereo not given)	inactive	
c1ccc2cc3c(ccc4ccccc43)cc2c1		18.8 µM (active)
CC[C@H](C)[C@@H](C(=O)O)n1sc2ccccc2c1=O	inactive	
Cc1oc(-c2ccccc2)nc1CCOc1ccc(C[C@H](Nc2ccccc2C(=O)c2ccccc2)C(=O)O)cc1		27.3 µM (active)
CCC(=C(c1ccc(O)cc1)c1ccc(OCCN(C)C)cc1)c1ccccc1	inactive	
O=c1c(-c2ccc(O)cc2)coc2cc(O)ccc12	inactive	
CC(C)(C)c1ccc(O)c(C(C)(C)C)c1	inactive	
Nc1cccc2c(N)cccc12	inactive	
CC(C)(C)CC(C)(C)c1ccc(O)c(-n2nc3ccccc3n2)c1	inactive	
CC(=O)CC(C)(C)O	inactive	
CC(O)CO (stereo not given)	inactive	
OCCC(F)(F)C(F)(F)C(F)(F)C(F)(F)C(F)(F)C(F)(F)C(F)(F)C(F)(F)F	inactive	
ClC1=C(Cl)C(Cl)(Cl)C(Cl)=C1Cl	inactive	
O=C(O)c1ccccc1C(c1ccc(O)cc1)c1ccc(O)cc1	inactive	
